Source: PubChem BioAssay AID1852 (Sanford-Burnham Center for Chemical Genomics, 2009)
The whole screen tested about 2,500 compounds, of which about 1,100 (44%) were called active.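 Rule for the calls: active = inhibition above 50% at 4 µM in the single-point screen; inactive = inhibition of 50% or less.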 The set was probably picked from earlier hits. The list shows a part of the results.

assay: blockers of TNF-a NF-kB luciferase induction – cell-based, HEK293T NF-kB-Luc, luminescence, selectivity assay for NOD1/NOD2 signaling inhibitor project, primary screen (AID 1852); settings: TNF-a induced, 14 h, at 4 µM, active compounds read high

SMILES	inhibition
COc1cc(NC(=O)COc2cc(O)c3c(c2)OC(C)(C)CC3=O)cc(OC)c1OC	64.6% (active)
COc1ccc(-c2csc3ncnc(NCCO)c23)cc1	49.8% (inactive)
NC(=S)N/N=C\c1c(OCc2ccccc2Cl)ccc2ccccc12	66% (active)
COc1ccc(/C=N/NS(=O)(=O)c2ccc(F)cc2)cc1COc1cc(F)ccc1[N+](=O)[O-]	12.7% (inactive)
Cc1ccc(C)c(S(=O)(=O)Nc2cc(SCC(=O)O)c(O)c3ccccc23)c1	105% (active)
COC(=O)N1C(=O)[C@@](Cc2ccccc2)(c2ccccc2)N1C(=O)OC	59.8% (active)
COC(=O)c1ccc2c(c1)C(C)(C)C(/C=C/c1ccccc1O)=[N+]2C	-7.6% (inactive)
O=C(NC(NC(=S)Nc1ccc(Cl)cc1Cl)C(Cl)(Cl)Cl)c1cccc([N+](=O)[O-])c1 (stereo not drawn)	95.7% (active)
CN(Cc1ccccc1)C1=CC(=[N+]2CCCCC2)CC(C)(C)C1	58.1% (active)
CCOC(=O)N1CCN(C(=O)c2ccc([N+](=O)[O-])cc2Cl)CC1	43% (inactive)
Cc1ccccc1Oc1cc(-n2ncc(Cl)c(Cl)c2=O)ncn1	103% (active)
O=C(N/N=C/c1ccc([N+](=O)[O-])o1)c1ccccc1NS(=O)(=O)c1cccs1	61.1% (active)
Cc1ccc2c(c1)c(/C=C/c1cc[n+](C)cc1)c(C)n2C	24.2% (inactive)
CS(=O)(=O)c1ccc(S(=O)CC(=O)OCc2ccccc2)c([N+](=O)[O-])c1 (stereo not drawn)	50.2% (active)
CCc1c(C)nc2ccc(Br)cc2c1SCCC#N	43.8% (inactive)
COc1ccc(CCN2C(=S)N(c3ccc(Cl)cc3)C(=O)C2CC(N)=O)cc1OC (stereo not drawn)	17.3% (inactive)
COc1ccc(C(=O)c2ccccc2)c2c(O)ccc(C(=O)c3ccccc3)c12	53.3% (active)
COc1ccc(Cc2nc3ccc(C(=O)N4CCN(C)C(C)C4)cc3o2)cc1OC (stereo not drawn)	45.4% (inactive)
Cc1ccc(NC2=C/C(=N\S(=O)(=O)c3cccs3)c3ccccc3C2=O)c(C)c1	102% (active)
CC1(C)CC(=O)C2=C(C1)Oc1nc3ccccc3cc1C2C(C#N)C#N (stereo not drawn)	29.6% (inactive)
COc1ccc(CCNc2ncnc3c2oc2ccccc23)cc1OC	54.8% (active)
O=C(O)c1ccc(S(=O)(=O)/N=C2\C=C(Nc3ccccc3F)C(=O)c3ccccc32)cc1	89.6% (active)
O=C(Nc1ccccn1)c1ccc(-c2ccccc2)cc1	-197% (inactive)
COc1ccccc1/C=C/C(=O)c1c2c(c(C)[nH]c1=O)CCCC2	80.6% (active)

SMILES	inhibition
CCCCCc1ccc(OCCCC[n+]2ccc(C)cc2)c(CCCCC)c1	6.6% (inactive)
Cc1nn(C(C)(C)C)c(C)c1/C=N/OC(=O)Nc1ccc(Cl)c(Cl)c1	94% (active)
Cc1cc(S(=O)(=O)NCc2ccncc2)c(C)cc1Br	22.7% (inactive)
O=C(NCCc1ccccc1)c1ccc2c(c1)OCO2	-77.5% (inactive)
Cc1nn(-c2ccccc2)c2nc(C(Cl)(Cl)Cl)[nH]c(=O)c12	23.6% (inactive)
COC(=O)c1scc(C#N)c1N/N=C(\C#N)S(=O)(=O)c1ccc(Cl)cc1	-8.6% (inactive)
CCOc1ccc(/C=N/NC(=O)C(O)c2ccccc2)c(O)c1 (stereo not drawn)	45.4% (inactive)
O=C(CSC1=NNC(c2ccccn2)S1)Nc1ccccc1 (stereo not drawn)	50.1% (active)
c1csc(C2=Nn3c(nnc3-c3ccncc3)SC2)c1	90.9% (active)
CC(NC(=S)NC1CCCCC1)c1ccc(C(C)(C)C)cc1 (stereo not drawn)	9.1% (inactive)
COc1ccc(-c2cc(=O)oc3c(C)c(OC(=O)c4cccs4)ccc23)cc1	63.9% (active)
CC(Sc1nnc2c(n1)[nH]c1ccccc12)C(=O)NC1CCCCC1 (stereo not drawn)	30% (inactive)
Cc1nc2c(-c3ccc(Cl)cc3)cnn2c(N)c1-c1ccc(F)cc1	-246% (inactive)
COc1cccc(/C=C/C(=C2/C(=O)N(c3ccccc3)N=C2C)c2ccccc2)c1OC	7.3% (inactive)
O=[N+]([O-])c1cc(Cl)cc(/C=N\Nc2ccccn2)c1O	48.8% (inactive)
Cc1ccc(Cc2cnc(N3C(=N)SC(c4ccccc4)C3=O)s2)cc1 (stereo not drawn)	99.6% (active)
CC(=O)N(c1ccccc1Cl)S(=O)(=O)c1ccc(Cl)cc1	9.8% (inactive)
CC(Nc1ncnc2sccc12)c1ccccc1 (stereo not drawn)	35.1% (inactive)
COCC1CCCN(C(=O)c2cc(COc3ccc4ncccc4c3)on2)C1 (stereo not drawn)	33.2% (inactive)
O=C(CCC(=O)Nc1ccc(Br)cc1)N/N=C/c1ccccc1O	49.3% (inactive)
Nc1ncc([N+](=O)[O-])c(N2CCCCCC2)n1	86.3% (active)
Nc1nccc(-c2ccc(-n3cnc4ccccc43)cc2)n1	67% (active)
CCC(=O)Nc1ccc(C(=O)Cn2ncc(Cl)c(Cl)c2=O)cc1	56.5% (active)
Cc1ccc(-c2csc(N3CCN(CCCn4c(-c5ccncc5)nc5ccccc54)CC3)n2)cc1	-10.9% (inactive)

SMILES	inhibition
N=C1SC(c2ccccc2)C(=O)N1c1ncc(Cc2ccccc2)s1 (stereo not drawn)	107% (active)
CC1CCN(C(=O)c2ccc(S(=O)(=O)Cc3cccc(F)c3)c([N+](=O)[O-])c2)CC1	16.5% (inactive)
Oc1c(I)cc(Cl)c2cccnc12	104% (active)
O=C(Nc1ccc(S(=O)(=O)N2CCCCC2)cc1)c1ccc(CN2CCOCC2)cc1	73.2% (active)
COc1cc(-c2n[nH]c(=S)n2-c2ccc(C)cc2)cc(OC)c1OC	2.4% (inactive)
Cc1ccc(-c2csc(NC(=O)C3=NN(c4ccccc4)C(=O)CC3)n2)cc1	38.6% (inactive)
Nc1ncnc(Sc2ccc(Cl)cc2)c1[N+](=O)[O-]	1% (inactive)
O=C(N/N=C/c1ccccn1)c1cc(-c2ccc(Br)cc2)nc2ccccc12	105% (active)
O=C1C(Cl)=C(Nc2ccc(O)cc2)C(=O)c2ccccc21	30.4% (inactive)
CN(C)S(=O)(=O)c1cccc(NC(=O)CSc2cccc3cccnc23)c1	100% (active)
Cc1ccn2cc(-c3cc4ccccc4oc3=O)nc2c1	-79.5% (inactive)
COc1ccc(-c2csc(NC(=O)c3ccccc3NS(=O)(=O)c3ccc(F)c(F)c3)n2)cc1	82.3% (active)
COc1ccccc1Nc1nc(N)nc(CCl)n1	28% (inactive)
CCc1nc(N2CCN(C(=O)CCl)CC2)c2c3c(sc2n1)CC(C)CC3 (stereo not drawn)	35.2% (inactive)
O=C(CSc1n[nH]c(-c2ccccn2)n1)Nc1ccc(Cl)cc1	80.1% (active)
COc1ccccc1NS(=O)(=O)c1cccc(-n2c(O)c(C=Nc3ccccc3C(=O)O)c3ccccc3c2=O)c1	69% (active)
COc1ccc(C(NC(C)=O)c2ccc3cccnc3c2O)c(OC)c1 (stereo not drawn)	99.8% (active)
COc1cc(C(=O)Nc2sc3c(c2C(=O)O)CCC(C)C3)cc(OC)c1OC (stereo not drawn)	40% (inactive)
COc1ccc(NS(=O)(=O)c2ccc3ccccc3c2)c2ncccc12	27.9% (inactive)
Cc1ccc(S(=O)(=O)N2C(=O)/C(=C3\SC(=S)NC3=O)c3ccccc32)cc1	82.3% (active)
COc1ccccc1-c1cc(C(F)(F)F)nc(S(=O)(=O)CCCC(=O)N2CCCCC2C)n1 (stereo not drawn)	66.8% (active)
OCCCNc1cc(-c2ccnc(Nc3cccc(Cl)c3)n2)ccn1	96.3% (active)
O=C(NCc1cccnc1)/C(=C\c1ccc(-c2cccc(Cl)c2)o1)S(=O)(=O)c1ccccc1	91.5% (active)
Cc1cc(C)cc(NC(=O)CSc2nnc(Cc3cccn3C)n2-c2ccc(F)cc2)c1	59.6% (active)

SMILES	inhibition
CC(C)(C)C1CCC2(CC1)C(C#N)=C(SCC(=O)Nc1ccccc1)NC(=O)C2C#N (stereo not drawn)	79% (active)
O=C1CCC2S/C(=C/Nc3ccc(C(F)(F)F)cc3)C(=O)N12 (stereo not drawn)	95.8% (active)
CCOC(=O)N1CCN(C(=O)C2CCCN(Cc3nc(-c4ccc(Cl)cc4)oc3C)C2)CC1 (stereo not drawn)	56.2% (active)
O=C(Nc1ccc(Cc2ccncc2)cc1)c1ccc(S(=O)(=O)N2CCCC2)cc1	50.3% (active)
CCOc1ccccc1N1CCN(C(=O)c2cc(-c3cc(OC)ccc3OC)nc3ccccc23)CC1	1.3% (inactive)
O=[N+]([O-])c1ccc(/C=N/N=C/c2ccc([N+](=O)[O-])o2)o1	83% (active)
Cc1ccc2cc(C)c(N3CCC(C)CC3)nc2c1	20.9% (inactive)
O=C(CCl)N1c2ccccc2SCC1c1ccccc1 (stereo not drawn)	32.2% (inactive)
COc1ccc(N(Cc2cc(=O)[nH]c3ccccc23)C(=O)CCl)cc1	21.4% (inactive)
CCn1c(=O)cc(SCC(=O)Nc2ccc(C)cn2)c2ccccc21	35.4% (inactive)
Cc1ccc2nc(-c3ccc4c(c3)OCCO4)cn2c1	51.3% (active)
COc1ccc(S(=O)(=O)n2ccc(C(C)Oc3ccc(-c4ccccc4)c(F)c3)n2)cc1 (stereo not drawn)	20.1% (inactive)
COCC(C)n1c(C)cc(C(=O)COc2ccc(C)nc2[N+](=O)[O-])c1C (stereo not drawn)	41% (inactive)
CCC(C)NC(=O)Cn1cnc2sc(C)c(S(=O)(=O)N3CCN(c4ccccc4OC)CC3)c2c1=O (stereo not drawn)	9.7% (inactive)
CCC(=O)NC(c1ccc(C)cc1)c1cc([N+](=O)[O-])c2cccnc2c1O (stereo not drawn)	84.6% (active)
O=C1N/C(=N\N=C\c2ccccn2)SC1Cc1cccc(SC(F)F)c1 (stereo not drawn)	109% (active)
CCOC(=O)C1(CCc2ccccc2)CCN(C(=O)CN2C(=O)CSC2=O)CC1	-1.6% (inactive)
CS(=O)(=O)c1ccc(C(=O)OCc2nnc(-c3ccccc3)o2)cc1[N+](=O)[O-]	38.9% (inactive)
Cc1cc(C)c(C#N)c(SCc2nnc(-c3ccccc3)o2)n1	0% (inactive)
O=C(CN1C(=O)c2cccnc2Oc2ccc(Cl)cc21)NCCCc1ccccc1	12% (inactive)
CC(=O)c1ccc(Sc2nnnn2-c2ccccc2)c([N+](=O)[O-])c1	61.3% (active)
